We go through 20 molecules from paper PMC5540273 (PLoS ONE, 2017).

Structures are written as SMILES. Several values for one entry are separate records, joined by “and”; a condition that tells them apart may be missing. Equal entries are not always repeated. Where two headings read alike, the source gives them in different places.

For test [1], the system named is DMPK. To be noted: concentration: 1 μM, replicates: in singlicate; n = 1.
Test [2] concerns T1, DRAK1.
T1 construct: gene STK17A
Particulars: concentration: 1 μM, replicates: in singlicate, n = 1.

For test [3], the system named is T2, DRAK2.
T2 construct: gene STK17B
To be noted: concentration: 1 μM, replicates: in singlicate, n = 1.

Test [4] concerns DYRK1A. Particulars: concentration: 1 μM, replicates: in singlicate; n = 1.
For test [5], the system named is DYRK1B. To be noted: concentration: 1 μM, replicates: in singlicate, n = 1.
Test [6] relates to DYRK2. Particulars: concentration: 1 μM, replicates: in singlicate, n = 1.
Test [7] concerns EGFR. Particulars: concentration: 1 μM, replicates: in singlicate, n = 1.
In test [8] the test system is EIF2AK1. To be noted: concentration: 1 μM, replicates: in singlicate, n = 1.
Test [9] deals with EPHA1. Particulars: concentration: 1 μM, replicates: in singlicate; n = 1.
Test [10] deals with EPHA2. To be noted: concentration: 1 μM, replicates: in singlicate; n = 1.
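Further: KINOMEscan kinase panel screen.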

`CCn1cnc2c(N)ncnc21` [GW345098]: the “%Inh” value in test [1] is 0%; in test [2] it was 6%; in [3], 9%; in [4], 0%; in test [5], 28%; in test [6], 12%. Besides, the “%Inh” value in test [7] is recorded as 15%; in [8], 0%; in test [9] it was 6%; in test [10], 14%.
Take `O=C1NC(=O)C(N2CCc3ccccc32)=C1c1cccc(Cl)c1` [SB-408010]: the “%Inh” value in [1] was 7%; in [2], 0%; in [3], 0%; in [4], 0%; in [5] it was 0%; in [6], 7%. Also, the “%Inh” value is reported as 0% in [7], 5% in test [8], 3% in test [9] and 15% in test [10].
For `Cl.Cl.Cl.Fc1ccc(-c2ncn(C3CCNCC3)c2-c2ccnc(Nc3ccccc3)n2)cc1` [SB-238039], the “%Inh” value in test [1] was 28%; in [2] (1 µM) it was 9% and 3%; in test [3] (1 µM), 18% and 6%; in test [4], 0%; in [5] (1 µM), 6% and 7%; in test [6] (1 µM), 11% and 0%. Further, the “%Inh” value was 90.1% and 72% in test [7] (1 µM); 0% and 1% in test [8] (1 µM); 0% in [9]; 0% in test [10].
In the case of `CNc1ncnc2[nH]ncc12` [SKF-18355], the “%Inh” value in [1] is on record as 0%; in test [2] it was 10%; in test [3], 0%; in test [4], 0%; in test [5], 0%; in test [6], 37%. The “%Inh” value in test [7], in test [8], in test [9] and in test [10] was 0% each time.
For the molecule `Cc1nnc(-c2ccc3occ(-c4ccc(C(C)O)cc4)c3c2)o1` (centres unmarked), the “%Inh” value in test [1] is 7%; in test [2] it was 19%; in [3], 36%; in test [4], 18%; in test [5] it was 11%; in [6], 0%. Further, the “%Inh” value in test [7] stood at 28%; in test [8], 0%; in test [9], 0%; in test [10], 0%.
As to `O=C(NCCCN1CCOCC1)c1cccc(Nc2nccc(Nc3ccc(Oc4ccccc4)cc3)n2)c1` [GW663929], the “%Inh” value in test [1] is recorded as 0%; in test [2] it was 10%; in test [3] it was 8%; in [4], 0%; in [5] it was 31%; in [6] it was 16%. The “%Inh” value in [7] is recorded as 80%; in test [8] it was 0%; in test [9], 0%; in test [10] it was 0%.
For `COc1cc2ncn(-c3cc(OCc4sccc4Cl)c(C(N)=O)s3)c2cc1OC` [GSK448459], the “%Inh” value in test [1] is on record as 0%; in [2] it was 0%; in test [3], 0%; in test [4] it was 13%; in test [5], 0%; in test [6] it was 26%. The “%Inh” value in test [7] is reported as 32%; in test [8], 0%; in test [9], 0%; in test [10], 0%.
`Cc1cccc(-c2nc(-c3ccc(S(C)(=O)=O)cc3)sc2-c2ccncc2)c1`: the “%Inh” value in test [1] is 0%; in test [2] it was 0%; in test [3] it was 0%; in test [4], 0%; in test [5], 7%; in test [6] it was 0%. The “%Inh” value in test [7] came to 0%; in test [8], 1%; in [9], 0%; in test [10] it was 10%.
As to `Cc1nnc(-c2ccc(C)c(-c3ccc(C(=O)Nc4ccc(NS(C)(=O)=O)cc4)cc3)c2)o1` [GW702865], the “%Inh” value was 0% in [1]; 0% in [2]; 0% in test [3]; 0% in test [4]; 1% in test [5]; 0% in test [6]. In addition, the “%Inh” value in test [7] stood at 13%; in test [8], 0%; in test [9] it was 0%; in [10] it was 16%.
For `NS(=O)(=O)c1cccc(-c2ccc3ncc(N4CCOCC4)nc3c2)c1` [GSK1535721], the “%Inh” value in test [1] amounted to 0%; in test [2] it was 0%; in test [3] it was 0%; in [4], 0%; in test [5], 4%; in test [6], 28%. In addition, the “%Inh” value in [7] is listed as 12%; in test [8], 0%; in test [9] it was 0%; in [10] it was 7%.
With `N#Cc1ccc(-c2cc(-c3c[nH]nc3-c3ccccn3)ccn2)cc1` [GW693028], the “%Inh” value in test [1] is listed as 0%; in test [2], 0%; in test [3] it was 0%; in [4], 17%; in [5], 0%; in [6], 0%. Also, the “%Inh” value in [7] was determined as 0%; in [8] it was 6%; in test [9], 17%; in [10], 2%.
As for `Cn1ccc2ncnc(Oc3ccc(NC(=O)Nc4ccncc4)c(Cl)c3)c21`, the “%Inh” value in test [1] worked out at 0%; in [2], 0%; in [3] it was 0%; in [4] it was 0%; in test [5] it was 21%; in test [6], 0%. Moreover, the “%Inh” value in test [7], in test [8], in test [9] and in test [10] was 0% each time.
As to `Fc1ccc(-c2ncn(CCCN3CCOCC3)c2-c2cccnc2)cc1` [SB-211743], the “%Inh” value in test [1] was determined as 24%; in test [2], 0%; in test [3] it was 0%; in [4], 3%; in [5] it was 0%; in test [6] it was 24%. Also, the “%Inh” value in test [7], in test [8], in test [9] and in test [10] was 0% each time.
For `COc1ccc(Nc2nccc(N3CCC(NC(=O)Nc4cccc(C(C)=O)c4)C3)n2)cc1` (centres unmarked) [GSK1379731], the “%Inh” value turned out to be 0% in test [1]; 0% in test [2]; 0% in test [3]; 23% in [4]; 0% in test [5]; 0% in test [6]. Besides, the “%Inh” value is on record as 15% in test [7], 0% in [8], 2% in test [9] and 4% in test [10].
For the molecule `COc1cc(Nc2nccc(N3CCC(NC(=O)c4cccc(NC(C)=O)c4)C3)n2)cc(OC)c1OC` (centres unmarked) [GSK1379754], the “%Inh” value is recorded as 0% in test [1]; 32% in [2]; 29% in test [3]; 17% in [4]; 28% in [5]; 28% in test [6]. In addition, the “%Inh” value stood at 0% in test [7], 0% in test [8], 11% in test [9] and 0% in [10].
`CN(C1=C(c2ccccc2)C(=O)NC1=O)c1ccccc1` [SB-334860]: the “%Inh” value in test [1] is recorded as 0%; in test [2], 3%; in test [3], 0%; in [4], 10%; in test [5], 9%; in [6], 10%. Further, the “%Inh” value is listed as 27% in test [7], 6% in test [8], 6% in test [9] and 1% in test [10].
In the case of `Cl.Nc1ncnc2occ(-c3ccc(NC(=O)Nc4cc(C(F)(F)F)ccc4F)cc3)c12` [SB-707548], the “%Inh” value in test [1] worked out at 0%; in test [2] it was 0%; in test [3], 0%; in test [4], 0%; in test [5], 0%; in test [6], 14%. The “%Inh” value in test [7] stood at 30%; in test [8] it was 0%; in test [9], 79%; in test [10], 97.5%.
Take `O=C(NCCNc1ccnc(Nc2ccc(F)cc2)n1)Nc1ccccc1F` [GSK1379880]: the “%Inh” value in test [1] came out at 0%; in test [2] it was 0%; in test [3], 0%; in test [4], 15%; in [5], 6%; in [6] it was 12%. In addition, the “%Inh” value in test [7] was determined as 22%; in [8], 0%; in [9], 19%; in [10], 0%.
As for `NS(=O)(=O)c1cccc(-c2ccc3nccc(-c4cccc(S(N)(=O)=O)c4)c3c2)c1` [GW867253], the “%Inh” value in [1] is 2%; in [2] it was 0%; in test [3], 0%; in [4] it was 0%; in test [5], 0%; in [6], 32%. The “%Inh” value in [7], in [8], in [9] and in test [10] was 0% in each case.
On to `Cc1c(Cn2c(C)nn3c(=O)cc(N4CCOC(C)C4)nc23)cccc1C(F)(F)F` (centres unmarked) [GSK2344444], for which the “%Inh” value in test [1] stood at 0%; in test [2], 1%; in test [3], 0%; in test [4], 7%; in [5], 0%; in [6], 24%. In addition, the “%Inh” value in test [7] is 34%; in test [8], 0%; in [9] it was 0%; in [10] it was 5%.
